BoNT-F LC inh – inhibitors of Botulinum neurotoxin F light chain protease | Multiplex microsphere protease cleavage assay, flow cytometry | inhibition, % at 10 µM | 360,000 tested, 0.22% active | AID 588497; in the data active means inhibition above about 35%, passing the limit was not always enough; inconclusive means no clear call, values can overlap the other calls
Anthrax LF prot – blocks Bacillus anthracis lethal factor protease; multiplex microsphere protease cleavage assay, LF; inhibition, % at 10 µM; 360,000 tested, 0.12% active
Bead autofluor – counter-screen for toxin protease inhibitors: compound fluorescence; compound autofluorescence counterscreen, microsphere flow cytometry; hits give high values; fluorescence intensity (test concentration not listed); 360,000 tested, 3.1% active; AID 624483; in the data active means fluorescence intensity above about 16000; inconclusive means no clear call, values can overlap the other calls
BoNT-A LC inh2 – BoNT A light chain protease inhibition | multiplex microsphere protease substrate cleavage, flow cytometry | inhibition, % at 10 µM | 360,000 tested, 0.17% active
MazF activator – activators of E. coli MazEF toxin-antitoxin RNase. 350,000 tested, 0.32% active. AID 504720. FAM/BHQ RNA-DNA oligo cleavage fluorescence, 5 h. activation, % at 20 µM; in the data active means activation above about 50%
Target sequence (P0AE70 whole entry, looked up): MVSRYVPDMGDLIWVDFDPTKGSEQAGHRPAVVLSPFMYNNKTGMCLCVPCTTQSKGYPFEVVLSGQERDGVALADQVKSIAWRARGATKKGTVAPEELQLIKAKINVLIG
Numbers stand for hits; 0 = inactive; ? = inconclusive; - = not tested or not shown; + = active, no number. An excerpt weighted towards active compounds, which were near 3.7% of everything screened. Unless noted, no stated cut-off is given here; in the data, active means inhibition above about 30%; inconclusive means no clear call, values can overlap the other calls; inactive means below that.

SMILES	BoNT-F LC inh	Anthrax LF prot	Bead autofluor	BoNT-A LC inh2	MazF activator
COc1ccc(/C=C2\SC(c3ccc(C)cc3)=NC2=O)cc1OC	0	0	0	0	+
O=C(NC(Cc1ccccc1)C(=O)N1CCC2(CC1)OCCO2)C1CCCCC1 (centres undefined)	0	0	0	0	0
O=C(COC(=O)c1ccc2ccccc2c1O)Nc1ccccc1	0	0	?	0	0
Cc1sc2nc(C3CC3)nc(SCC(=O)N3CCc4ccccc4C3)c2c1C	0	0	23515	?	0
O=C(CSc1nc2ccccc2[nH]1)N1CCN(c2ccccc2)CC1	0	0	0	0	0
CCOc1c(Br)cc(CNc2ncn[nH]2)cc1OC	0	0	0	0	0
CCCCCCn1c(SCC(=O)Nc2cc(C)on2)nc2ccccc2c1=O	0	0	16827	0	0
CCOc1cc(NC(=S)NCCCN2CCOCC2)c(OCC)cc1NC(=O)CC(C)C	0	0	22374	0	0
C=CCN1CC(c2nc3ccccc3n2Cc2cccc3ccccc23)CC1=O (centres undefined)	0	0	19853	0	0
Cc1nc(NC(=O)c2cc(-n3cnnc3)ccc2Cl)ccc1Br	0	0	21255	0	0
COc1cc(CNc2ncn[nH]2)cc(Br)c1OC	0	0	23846	?	0
COc1ccccc1NC(=O)N(Cc1ccccc1)C1=NCC(C)S1 (centres undefined)	0	0	22072	0	0
Cc1cc(C(C)(C)C)nc2[nH]n(-c3ccccc3)c(=O)c12	0	0	20895	0	0
COc1ccc(CNC(=O)C2CCCN(S(=O)(=O)c3ccc(F)cc3)C2)cc1 (centres undefined)	0	0	0	0	0
COCCn1c(SCC(=O)Nc2cc(C)on2)nc2ccccc2c1=O	?	0	?	0	0
COc1cccc(Oc2nnnn2-c2ccccc2)c1	0	0	0	0	0
CC(=O)Nc1ccc2c(c1)nc1n2CCSC1	0	0	18041	0	0
COc1ccc(OC)c(NC(=O)C2C3C=CC(C3)C2C(=O)NCc2ccccn2)c1 (centres undefined)	0	0	21062	0	0
C=CCNC(=O)COC(=O)c1c2c(nc3ccccc13)CCC2	0	0	0	0	0
Cc1ccc(NC(=O)c2cc(=O)c3ccccc3o2)cc1	0	0	21364	0	0
Cc1ccc(NC(=O)CN2CCCCCC2)c(Br)c1	0	0	24257	0	0
CC(C)(C)c1cnnn1-c1ccc(NC(=O)c2ccc(Br)o2)cc1	0	0	20983	0	0
CC1CCCC(NC(=O)CCn2c(=O)oc3ccccc32)C1C (centres undefined)	0	0	22573	0	0
C[C@H](CO)N1C[C@H](C)[C@@H](CN(C)S(C)(=O)=O)Oc2ccc(NC(=O)C3CC3)cc2C1=O	0	0	0	0	0
O=C(CN1c2cccc3cccc(c23)S1(=O)=O)NCCc1ccc(F)cc1	0	0	0	0	0
SMILES	BoNT-F LC inh	Anthrax LF prot	Bead autofluor	BoNT-A LC inh2	MazF activator
CSCCC(NC(N)=O)C(=O)Nc1ccc(F)c(Cl)c1 (centres undefined)	0	0	?	0	0
Cc1ccc(NC(=O)CN2CCN(C(=O)c3ccco3)CC2)cc1	0	0	0	0	0
Cc1nnsc1C(=O)Nc1ccc(Cl)cc1	0	0	21839	0	0
CCn1c2ccccc2c2nc3ccccc3nc21	0	0	0	0	0
CCC(=O)Nc1cccc(NC(=O)c2ccc(C)c([N+](=O)[O-])c2)c1	0	0	0	0	0
CCCNC(=O)COC(=O)c1ccc(OCC(=O)Nc2ccccc2OC)c(OC)c1	0	0	0	0	0
Cc1ccc(S(=O)(=O)N(CC(=O)Nc2cccc([N+](=O)[O-])c2)C(=O)N2CCN(C)CC2)cc1	0	0	16418	0	0
COc1ccc(C(=O)Nn2c(SCC(=O)NC3CCCCC3)nc3ccccc3c2=O)cc1	0	0	20612	0	0
CCN(CC)S(=O)(=O)c1ccc(C(=O)OCCN2C(=O)c3cccc4c(N5CCOCC5)ccc(c34)C2=O)cc1	0	0	0	35	0
COCCNCc1ccccc1	0	0	24425	0	0
Cc1noc(C)c1CN(C(=S)NC(C)C)c1ccccc1	0	0	0	0	0
COCCNc1nc(N2CCCCC2)c2cnn(C)c2n1	0	0	0	0	0
C#CCN(CC=C)C(=O)c1ccc(OC2CCN(S(=O)(=O)N(C)C)CC2)cc1	0	0	0	0	0

Screening data (PubChem BioAssay)
